This excerpt belongs to a sample that is enriched for hits.
Pf Dd2 growth – Plasmodium falciparum Dd2 growth inhibition; AID 1347417; P. falciparum Dd2 growth, SYBR Green, 72 h; Potency, µM (titrated, usually from 28.9 µM), without a hit: top-dose activity, negative = inhibition, hits mostly inhibitors; 4.3% of 120,000 active; active = well fitted inhibition curve with a large enough effect;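 note: plate controls were DMSO vehicle for no effect and reference drug for full effect; nearly all actives have a fitted effect of over 65% in size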
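Readout: SYBR Green fluorescence, 485 nm excitation, 535 nm emission, after ~16 h lysis at 37C. Before that, Dd2-infected red cells (2.5% hematocrit) grew 72 h with compound, 29 uM top final concentration.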
Starred values were filed as active, the others as inactive; i = inactive; ! = not confirmed by another sample; [ ] = another dose, or the depositor's remark. Potency is the fitted concentration of half-maximal effect.

SMILES	Pf Dd2 growth
COCC(=O)N1CCN2C(=O)c3cc(-c4ccc5c(c4)OCO5)ccc3NC(=O)[C@H]2C1	i
Cc1ccc(C)c(NC(=O)c2nc(S(C)(=O)=O)ncc2N(Cc2ccc(C(C)(C)C)cc2)Cc2ccco2)c1	2.5µM*
CCCn1c2ccccc2c2cnn(CC(=O)NCCCN3CCCCC3)c(=O)c21	-19%
O=C(c1ccc(=O)[nH]c1)N1CCCC(CCc2cccc(C(F)(F)F)c2)C1 (centres undefined)	-14%
O=C(C[C@@H]1O[C@H](CNC(=O)C2CC2)[C@@H](O)[C@H]1O)Nc1ccccc1	24%[44.1 µM]
Oc1cccc(Nc2nc(-c3ccccc3)nc3ccccc23)c1	-1%
Cc1cccc(NC(=O)c2sc3nc4c(cc3c2N)CN(C(C)C)CC4)c1	11µM*
O=C(c1cccc(Cl)c1)N1CCC2(C1)C(=O)N(CCc1ccccc1)c1ccccc12 (centres undefined)	7.9µM*!
COc1cccc([S+](=O)([O-])N2CCc3nc(C4CC4)nc(-c4ccc(Cl)cc4)c3CC2)c1	13µM*
COc1ncc(-c2ccc3ncn(-c4ccc(F)cc4F)c(=O)c3n2)cn1	-18%[44.1 µM]
Cc1cnc(C(=O)N2CCC(n3nccc3NC(=O)CCOc3ccccc3)CC2)cn1	-21%
Cc1cc(C(=O)N2CCc3nnc([C@@H]4C[C@@H](O)CN4C(C)C)n3CC2)nn1C	11%
Cc1ccc(C)c(CN2CCC(CNC(=O)Cn3ncc4c([nH]c5ccccc54)c3=O)CC2)c1	-19%
Cc1nc(N2CCN(C(=O)c3ccc(C)c(F)c3)CC2)cc(C(F)(F)F)n1	-23%
CCN(CC)CCNC(=O)c1ccc2c(=O)n3nc(Nc4cccc(Cl)c4C)sc3nc2c1	5.6µM*
CCn1cc(S(=O)(=O)c2ccccc2)c(=O)c2cc(C)ccc21	-21%
O=C1CC(c2ccccc2)N(C(=O)CNS(=O)(=O)c2cccnc2)CCCCCN1 (centres undefined)	6%
CCOc1ccc(S(=O)(=O)c2cn(Cc3cc(C)ccc3C)c3ccc(OCC)cc3c2=O)cc1	10µM*
COCc1c(C(=O)N2CCCn3ccnc3C2C(C)C)noc1C (centres undefined)	3%
COc1ccc(C(=O)N2CCCC(CN3CCOCC3)CC2)cc1 (centres undefined)	-12%
Fc1ccccc1CCC1CCCN(c2nnnn2-c2ccccc2)C1 (centres undefined)	-16%
CN(C(=O)CN1C(=O)NC2(CCS(=O)(=O)CC2)C1=O)c1ccccc1	20%
CC(C)c1nnc(C2CN(C(=O)CC3CCCC3)CC23CCOCC3)o1 (centres undefined)	20%
Cc1ccc(NC(=O)c2nn(C)c3c2CS(=O)(=O)c2ccccc2-3)c(Cl)c1	-1%
N#Cc1ccc(OCc2nc3c(n2Cc2ccccc2)C(=O)N(CC2CC2)CCN3)cc1	10µM*
SMILES	Pf Dd2 growth
COc1ccc(-c2noc(-c3cccn3CC(=O)N3CCc4ccccc43)n2)cc1F	25%
Cc1ccc(-c2nc3ccccc3n3c(-c4ccccc4)c4c(=O)n(C)c(=O)n(C)c4c23)cc1	62%
c1ccc(Nc2c(-c3ccccc3)nc3ncccn23)cc1	i
O=C(Cn1cccc1-c1nc(-c2ccc3c(c2)OCO3)no1)NCc1ccc(F)cc1F	12%
O=C(c1ccccc1)N1CC[C@H]2COC(=O)N2c2cc(F)ccc2C1	18%[44.1 µM]
O=C(O)C1=NOC2CN(Cc3cccc(C(F)(F)F)c3)CC12 (centres undefined)	i
COc1ccccc1NC(=O)Cn1c(=O)n(Cc2ccco2)c(=O)c2cccnc21	13%
Cc1noc(C)c1S(=O)(=O)N1CCC2(CC1)NCCc1c2[nH]c2ccccc12	5µM*
Cc1cccnc1C(=O)N[C@@H]1CN(Cc2ccccc2)C[C@H]1CN(C)C	0%
Cc1cccc(NC(=O)c2c(NC(=O)c3ccco3)sc3c2CCC(C(C)(C)C)C3)c1 (centres undefined)	7.1µM*
CC(C)(C)c1ccc(C(=O)N2CCN(CCc3ccccn3)CC2)cc1	17%
CCOC(=O)c1c(C)[nH]c(C)c1S(=O)(=O)N1CCCC(C(=O)Nc2cccc(C)n2)C1 (centres undefined)	-5%
O=C(Nc1ccccc1)N[C@H]1[C@H](O)[C@@H](N2CCC(Cc3ccccc3)CC2)[C@@H]2OC[C@H]1O2	-5%
O=C(c1ccc(F)cc1)N1CCCC(Cc2nc(C3CCOCC3)no2)C1 (centres undefined)	1%
CCCCc1ncc(CN2CCCC(c3cccc(C(=O)O)c3)C2)[nH]1 (centres undefined)	-2%
COc1ccccc1-c1nc(C(=O)NCc2cccs2)n2ccccc12	i
Cc1ccc(Cn2c(C(=O)NCc3ccccc3Cl)cc3sccc32)cc1	11µM*
CCOc1ccc(CNC(=O)c2cc3c(=O)n(C)c4ccccc4c3s2)cc1	13%
O=C(NC[C@H]1Cn2c(-c3ccc(F)cc3)cnc2CO1)c1ccc(Cl)cc1	i
CN1CCN(Cc2nc(C3(O)CCN(C)CC3)cs2)CC1	4%[44.1 µM]
Cc1nc(N2CCC(NC(=O)c3nccc4ccccc34)CC2)cc(C(F)(F)F)n1	-17%
O=C1COc2ccc(-c3ccccc3F)nc2CN1CCOc1ccccc1	-7%[44.1 µM]
O=C1NCc2ccccc2CC12CCCCN2Cc1cccc(F)c1 (centres undefined)	-29%
CCN(C)C(=O)CCc1c(C)nn(-c2cccc(C)c2)c1Oc1ccccc1	i
COCC(=O)N1CC(F)(F)C[C@H]1c1nc(-c2cccnc2)no1	10%
SMILES	Pf Dd2 growth
CCCN(CCC)CCCNC(=O)C1CCCN(S(=O)(=O)c2cccc3nsnc23)C1 (centres undefined)	-19%
NC(=O)C1CCCN(Cc2ccc(-c3cnc4c(OCc5ccccc5)nccn34)cc2)C1 (centres undefined)	-10%
CC(C)(C)C(=O)NC1CCN(c2cn[nH]c(=O)c2)CC1	-6%
O=C1CCN(C(=O)c2ccco2)CCCCCCN1	-2%
O=C([C@H]1C[C@H](Oc2cccnc2)CN1S(=O)(=O)c1ccc(F)cc1)N1CCOCC1	-16%
CCNC(=O)NC[C@@H]1C=C(C)[C@H](CC(=O)NCCN2CCOCC2)C[C@H]1C(C)C	-21%[44.1 µM]
COc1ccc(C(=O)N2CCc3nnc([C@@H]4C[C@@H](O)CN4C)n3CC2)cn1	-2%
CC(C)C1CN(C(=O)OC(C)(C)C)C(C)CN1 (centres undefined)	26%[44.1 µM]
CCOC(=O)C1(Cc2ccc(OC)cc2)CCN(C(=O)C(C)Oc2ccccc2)CC1 (centres undefined)	-10%
O=C(Nc1onc2c1CCCC2)c1ccccc1	-6%
Cc1cccc(Cn2c(SCc3ccc(C(=O)NCc4ccccc4F)cc3)nc3cccnc32)c1	-27%
CCc1ccccc1Nc1nn2c(=O)c3ccc(C(=O)NCCCOC(C)C)cc3nc2s1	11µM*
Cc1nc(-c2c3n(c(=O)n(CC(=O)Nc4ccc(F)c(Cl)c4)c2=O)CCCC3)no1	-17%
CN(Cc1csc(-c2ccccc2)n1)C(=O)c1ccc(-n2cnnn2)cc1	-20%
CCC(c1ccccc1)N1Cc2cc(NS(=O)(=O)c3ccc(Cl)cc3)ccc2OC(C)C1=O (centres undefined)	-15%
CCC1CN(C(=O)N2CCC(C(=O)NCCCc3ccccc3)CC2)c2cc(C)ccc2O1 (centres undefined)	i
Cc1cc(Nc2cccc(C(F)(F)F)c2)nc2ccc(NC(=O)c3ccc(N(C)C)cc3)cc12	2.8µM*
CC(C)C[C@H](CO)NC(=O)C[C@@H]1c2nc(NC(=O)c3ccco3)sc2C[C@@H]2[C@](C)(CO)[C@H](O)CC[C@]21C	8.9µM*
CC(C)C(=O)N1CCC(NCCOc2ccccc2Cl)CC1	-3%
Cc1ccc(CSc2nc3cc(C(=O)NC4CCCC4)ccc3c(=O)n2Cc2ccccc2)cc1	16%
O=C(NCCN1CCCCC1)c1ccc(Cn2c(SCc3ccc(F)cc3)nc3cccnc32)cc1	7.1µM*
COc1cc(=O)n2c(c1C(=O)Nc1cc(Cl)ccc1F)CCCC2	7%
O=C(Nc1ccccc1)N1C[C@@H](F)[C@@H](OCc2nc3ccccc3o2)C1	i
COc1cc(OC)cc(C(=O)NCC2CCCN(C(=O)C3=C(C)OCCO3)C2)c1 (centres undefined)	-6%
CN(C)CC(=O)Nc1ccc(C(=O)N2CCCC3(CCNC3)C2)cc1 (centres undefined)	-9%
COCC[C@]1(O)CCN(C(=O)CCCc2cccs2)C[C@H]1C	-13%

Bioassay records deposited in PubChem BioAssay by National Center for Advancing Translational Sciences (NCATS).
